In PubChem BioAssay:
Active and inactive are the calls of the source.

Key:
[1] = system: Plasmodium falciparum Sir2 (PF13_0152, Sir2A); assay: pfSir2 binders on small-molecule microarrays, primary screen, biochemical, small-molecule microarray, 635 nm fluorescence (AID 1098); conditions: small-molecule microarray binding, fluorescence 635 nm; higher = more signal;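 also: score merges spot fluorescence intensity with its signal-to-noise ratio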
[2] = small-molecule microarray binders of probe aDKK1, primary screen, biochemical, biotinylated probe, 635/667 nm fluorescence (AID 1099); conditions: higher = more signal;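 also: score merges 667nm spot fluorescence with signal to noise across triplicate slides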
[3] = small-molecule microarray binders of probe aCHRDL2, primary screen, biochemical, biotinylated probe, 635/667 nm fluorescence (AID 1100); conditions: higher = more signal
[4] = splicing luciferase reporter signal modulators, primary screen, spliceosome inhibition project, cell-based, HEK293, splice +/- reporter (AID 1101); conditions: luminescence, 24 h, higher = more signal, called active from +8 up or from −8 down;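 also: HEK293 cells carrying a splicing-competent luciferase reporter gene; test concentration not given here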
[5] = target: Fibroblast growth factor 10 (Homo sapiens) (UniProt O15520); assay: FGF10 binders on small-molecule microarrays, primary screen, biochemical, small-molecule microarray, 635 nm fluorescence (AID 1102); conditions: FGF10 binding, fluorescence 635 nm, higher = more signal
Fibroblast growth factor 10 (Homo sapiens), sequence (O15520 whole entry, looked up): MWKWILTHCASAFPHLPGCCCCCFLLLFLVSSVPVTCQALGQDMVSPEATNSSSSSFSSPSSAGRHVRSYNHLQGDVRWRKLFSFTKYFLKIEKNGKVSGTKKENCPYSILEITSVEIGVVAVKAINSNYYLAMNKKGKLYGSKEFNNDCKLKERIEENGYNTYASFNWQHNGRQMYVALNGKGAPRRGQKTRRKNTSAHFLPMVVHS

[6] = system: glycogen synthase kinase-3 (GSK3A per assay name; protocol says GSK3B); assay: GSK3 binders on small-molecule microarrays, primary screen, biochemical, small-molecule microarray, 635 nm fluorescence, GSK3A (AID 1103); conditions: small-molecule microarray binding, fluorescence 635 nm; higher = more signal; also: the record names both GSK3A and GSK3B
[7] = target: Epidermal growth factor receptor (Homo sapiens) (UniProt P00533); assay: EGFR binders on small-molecule microarrays, primary screen, biochemical, small-molecule microarray, 635 nm fluorescence (AID 1104); conditions: EGFR binding, higher = more signal;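 also: score merges 667 nm emission intensity with spot signal to noise over triplicate slides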
Epidermal growth factor receptor (Homo sapiens), sequence (P00533 whole entry, looked up): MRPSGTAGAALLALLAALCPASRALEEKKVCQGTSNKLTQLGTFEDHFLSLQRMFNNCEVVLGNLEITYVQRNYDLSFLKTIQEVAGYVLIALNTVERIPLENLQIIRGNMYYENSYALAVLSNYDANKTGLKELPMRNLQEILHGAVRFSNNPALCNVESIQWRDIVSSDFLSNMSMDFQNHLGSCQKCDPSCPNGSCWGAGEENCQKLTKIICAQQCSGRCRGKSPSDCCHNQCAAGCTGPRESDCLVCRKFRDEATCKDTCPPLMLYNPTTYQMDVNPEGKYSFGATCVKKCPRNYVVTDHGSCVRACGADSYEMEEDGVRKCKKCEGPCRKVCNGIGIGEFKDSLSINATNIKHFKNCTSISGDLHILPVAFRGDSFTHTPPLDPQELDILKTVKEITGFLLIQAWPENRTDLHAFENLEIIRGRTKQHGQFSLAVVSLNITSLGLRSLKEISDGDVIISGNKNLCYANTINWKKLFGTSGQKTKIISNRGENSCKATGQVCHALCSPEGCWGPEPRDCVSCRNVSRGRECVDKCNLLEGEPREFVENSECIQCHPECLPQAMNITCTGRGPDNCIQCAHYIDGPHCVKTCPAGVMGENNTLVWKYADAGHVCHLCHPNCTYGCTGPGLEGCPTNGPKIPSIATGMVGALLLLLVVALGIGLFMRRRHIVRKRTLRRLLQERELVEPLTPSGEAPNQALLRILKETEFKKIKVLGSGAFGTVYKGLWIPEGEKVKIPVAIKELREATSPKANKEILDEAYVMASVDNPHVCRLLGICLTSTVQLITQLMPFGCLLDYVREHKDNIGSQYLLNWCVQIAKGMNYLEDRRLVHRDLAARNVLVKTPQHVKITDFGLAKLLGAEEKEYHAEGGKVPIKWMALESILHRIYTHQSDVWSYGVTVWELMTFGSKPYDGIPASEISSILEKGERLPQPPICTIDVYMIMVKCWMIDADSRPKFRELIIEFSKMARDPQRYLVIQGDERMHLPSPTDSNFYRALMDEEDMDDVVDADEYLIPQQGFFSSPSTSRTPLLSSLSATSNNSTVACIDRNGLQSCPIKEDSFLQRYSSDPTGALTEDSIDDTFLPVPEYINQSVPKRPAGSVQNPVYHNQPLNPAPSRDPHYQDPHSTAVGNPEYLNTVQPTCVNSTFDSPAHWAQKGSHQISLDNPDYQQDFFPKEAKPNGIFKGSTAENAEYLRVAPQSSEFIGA

[8] = target: Follistatin-related protein 3 (Homo sapiens) (UniProt O95633); assay: FSTL3 binders on small-molecule microarrays, primary screen, biochemical, small-molecule microarray, 635 nm fluorescence (AID 1105); conditions: FSTL3 binding, higher = more signal;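 also: score merges emission near 667 nm and signal to noise per printed spot across three slides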
Follistatin-related protein 3 (Homo sapiens), sequence (O95633 whole entry, looked up): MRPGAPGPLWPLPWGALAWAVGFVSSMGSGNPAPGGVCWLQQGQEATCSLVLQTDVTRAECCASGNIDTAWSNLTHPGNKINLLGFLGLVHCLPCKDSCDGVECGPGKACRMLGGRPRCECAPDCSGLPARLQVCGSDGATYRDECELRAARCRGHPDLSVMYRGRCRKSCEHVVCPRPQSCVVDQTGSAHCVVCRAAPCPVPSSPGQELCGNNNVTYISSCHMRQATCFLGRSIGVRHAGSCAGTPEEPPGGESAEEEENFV

[9] = target: Dickkopf-related protein 1 (Homo sapiens) (UniProt O94907); assay: DKK1 binders on small-molecule microarrays, primary screen, biochemical, small-molecule microarray, 635 nm fluorescence scan (AID 1106); conditions: DKK1 binding, higher = more signal;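 also: score merges emission near 667 nm with signal to noise over three replicate slides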
Dickkopf-related protein 1 (Homo sapiens), sequence (O94907 whole entry, looked up): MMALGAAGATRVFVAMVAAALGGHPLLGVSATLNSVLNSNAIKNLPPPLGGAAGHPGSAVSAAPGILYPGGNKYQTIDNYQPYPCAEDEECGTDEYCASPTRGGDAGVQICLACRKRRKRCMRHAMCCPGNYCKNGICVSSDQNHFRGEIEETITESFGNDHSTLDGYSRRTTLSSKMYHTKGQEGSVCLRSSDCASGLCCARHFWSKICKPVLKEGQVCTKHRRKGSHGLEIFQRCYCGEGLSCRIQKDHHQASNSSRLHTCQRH

[10] = system: Inhibin beta A chain (activin A); assay: INHBA (activin A) binders on microarrays, primary screen, biochemical, small-molecule microarray, 635 nm fluorescence scan (AID 1107); conditions: small-molecule microarray binding, higher = more signal;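 also: mouse activin A protein probed at 4.33 µg/mL on printed slides; score merges bound-protein fluorescence near 667 nm with spot signal-to-noise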
[11] = system: Human papillomavirus type 1a protein E7 (residues 44-93); assay: HPV1a E7 fragment binders on microarrays, primary screen, biochemical, small-molecule microarray, residues 44-93, 635 nm fluorescence (AID 1108); conditions: small-molecule microarray binding, fluorescence 635 nm; higher = more signal;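 also: E7 fragment applied at 1 µg/mL in TBST for 1 h at 4 C; score combines spot fluorescence with its signal to noise ratio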
[12] = modulators of HCV replicon luciferase signal, primary screen, HCV replication inhibitor project, Huh7 cells, luciferase reporter (AID 1109); conditions: 48 h, higher = more signal;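 also: huh7 hepatoma cells harbouring a luciferase neomycin HCV replicon reporter; luciferase luminescence as measure of HCV replicon replication; test concentration not given here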
[13] = target: Left-right determination factor 2 (Homo sapiens) (UniProt O00292); assay: LEFTY2 binders on small-molecule microarrays, primary screen, biochemical, small-molecule microarray, 635 nm fluorescence scan (AID 1110); conditions: LEFTY2 binding, higher = more signal
Left-right determination factor 2 (Homo sapiens), sequence (O00292 whole entry, looked up): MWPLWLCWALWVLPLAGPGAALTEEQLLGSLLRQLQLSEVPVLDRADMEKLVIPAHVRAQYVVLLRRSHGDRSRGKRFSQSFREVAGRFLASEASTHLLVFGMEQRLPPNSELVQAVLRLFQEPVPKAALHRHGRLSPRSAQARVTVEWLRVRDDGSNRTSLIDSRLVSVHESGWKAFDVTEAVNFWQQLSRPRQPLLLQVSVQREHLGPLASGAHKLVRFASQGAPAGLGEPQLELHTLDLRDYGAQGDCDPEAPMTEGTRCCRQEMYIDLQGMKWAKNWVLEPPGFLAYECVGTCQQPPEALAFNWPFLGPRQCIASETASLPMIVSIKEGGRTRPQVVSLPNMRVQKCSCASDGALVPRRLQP

[14] = target: Calmodulin-1 (Homo sapiens) (UniProt P0DP23); assay: CALM1 binders on microarrays, EGTA buffer, profiling panel, biochemical, small-molecule microarray, Cy5-labelled CALM1 (AID 1111); conditions: Cy5-CALM1 binding fluorescence, higher = more signal;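 also: labelled calmodulin applied in Tris saline Tween buffer holding calcium plus EGTA and DTT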
[15] = target: Calmodulin-1 (Homo sapiens) (UniProt P0DP23); assay: calcium-bound CALM1 binders on microarrays, profiling panel, artefact control for SMM control-protein annotation, biochemical, small-molecule microarray, Cy5-labelled CALM1, plus calcium (AID 1112); conditions: Cy5-CALM1 binding fluorescence, higher = more signal;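 also: score merges spot fluorescence with signal to noise from triplicate slides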
[16] = small-molecule microarray binders of probe aWnt5a, primary screen, biochemical, biotinylated probe, 635/667 nm fluorescence (AID 1113); conditions: higher = more signal;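 also: score merges 667 nm fluorescence intensity with signal-to-noise per printed feature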
[17] = small-molecule microarray binders of probe aShh, primary screen, biochemical, biotinylated probe, 635/667 nm fluorescence (AID 1114); conditions: higher = more signal;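 also: probe is biotin-labelled aShh protein from a stem cell growth factor screen; measures binding of labelled protein to compounds printed on the slide; score merges feature fluorescence at 667 nm with signal-to-noise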
[18] = small-molecule microarray binders of probe aNog, primary screen, biochemical, biotinylated probe, 635/667 nm fluorescence (AID 1115); conditions: higher = more signal;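 also: probe is biotinylated aNog protein used at 0.15 µg/mL for 1 h at 4 C; z-score combines 667 nm fluorescence of each spot with its signal to noise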
[19] = target: Torsin-1A-interacting protein 1 (Homo sapiens) (UniProt Q5JTV8); assay: LAP1 binders from COS7 cell lysate, primary screen, small-molecule microarray, 635/667 nm fluorescence (AID 1116); conditions: COS7-hLAP1 lysate binding, 635 nm fluorescence, higher = more signal
Torsin-1A-interacting protein 1 (Homo sapiens), sequence (Q5JTV8 whole entry, looked up): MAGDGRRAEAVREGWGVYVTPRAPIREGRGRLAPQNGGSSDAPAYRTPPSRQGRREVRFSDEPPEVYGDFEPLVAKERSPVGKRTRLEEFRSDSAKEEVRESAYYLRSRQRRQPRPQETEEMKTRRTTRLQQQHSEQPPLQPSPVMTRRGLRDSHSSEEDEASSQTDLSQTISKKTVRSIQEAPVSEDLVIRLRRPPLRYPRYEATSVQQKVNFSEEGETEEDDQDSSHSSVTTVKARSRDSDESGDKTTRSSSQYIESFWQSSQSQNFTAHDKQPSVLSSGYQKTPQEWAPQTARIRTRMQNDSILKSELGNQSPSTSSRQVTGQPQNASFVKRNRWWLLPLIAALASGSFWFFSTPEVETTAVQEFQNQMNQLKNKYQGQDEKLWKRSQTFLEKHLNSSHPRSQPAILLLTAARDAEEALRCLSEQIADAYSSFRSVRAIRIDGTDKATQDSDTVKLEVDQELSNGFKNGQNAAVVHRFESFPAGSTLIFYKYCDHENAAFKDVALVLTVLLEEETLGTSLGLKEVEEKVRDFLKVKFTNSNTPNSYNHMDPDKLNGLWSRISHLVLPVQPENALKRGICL

[20] = target: Alpha-bungarotoxin (Bungarus multicinctus) (UniProt P60615); assay: alpha-bungarotoxin binders on microarray, profiling panel, artefact control for SMM control protein annotation, biochemical, small-molecule microarray, Alexa647 label, 635/667 nm fluorescence (AID 1117); conditions: alpha-BTX-A647 binding fluorescence, higher = more signal
Alpha-bungarotoxin (Bungarus multicinctus), sequence (P60615 whole entry, looked up): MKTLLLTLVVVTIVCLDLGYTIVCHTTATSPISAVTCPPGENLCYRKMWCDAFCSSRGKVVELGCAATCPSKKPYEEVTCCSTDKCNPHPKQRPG

SMILES	composite z-score [1]	composite z-score [2]	composite z-score [3]	z-score [4]	composite z-score [5]	composite z-score [6]	composite z-score [7]	composite z-score [8]	composite z-score [9]	composite z-score [10]	composite z-score [11]	z-score [12]	composite z-score [13]	composite z-score [14]	composite z-score [15]	composite z-score [16]	composite z-score [17]	composite z-score [18]	composite z-score [19]	composite z-score [20]
CC(=O)OC[C@H]1O[C@H](CC=NOC(C)CN2CCCCc3nc(C)c(C)cc32)C=C[C@@H]1OC(C)=O (stereo not given in full)	1.14	-0.0799	-0.199	0.375 (inactive)	0.83	1.31	1.59	1.31	1.68	1.13	1.11	-0.339	1.08	-0.208	-0.745	0.0044	-0.179	0.0805	0.556	0.971
CCOC(=O)[C@H](Cc1ccccc1)NC(=O)CCC1CC(OC(=O)NCc2cccc3ccccc23)CC2(CCCC(COC(=O)NCCc3ccccc3OC)O2)O1 (stereo not given in full)	0.405	-0.0537	-0.409	0.223 (inactive)	0.791	0.583	0.454	1.07	0.331	-0.251	0.881	-1.06	0.584	0.38	-0.298	-0.195	0.191	-0.138	0.135	0.635
CCN1C(=O)[C@H]2[C@H]3[C@H](O)[C@H](O)CC(=NOCC[C@@H]4C=C[C@H](OC(C)=O)[C@@H](COC(C)=O)O4)[C@@H]3CC[C@H]2C1=O	0.0458	-0.107	-0.426	-0.0787 (inactive)	0.476	0.0008	0.498	0.38	0.476	0.079	-0.263	-1.04	0.736	-0.207	-0.225	0.0102	0.0899	0.029	-0.359	0.391
C[C@H]1CC[C@H]2C(=O)N[C@H](Cc3ccccc3)C(=O)N2[C@@H]1c1ccccc1	-0.427	0.176	-0.225	-0.0985 (inactive)	0.136	-0.0595	0.353	0.185	0.768	0.595	-1.38	-0.283	0.395	-0.742	-0.194	-0.127	0.37	-0.0428	0.51	-0.009
CC(=O)OC[C@H]1O[C@@H](ON=C2[C@H]3CCn4c(=O)n(-c5ccccc5)c(=O)n4[C@H]3[C@H](O)[C@@H]3O[C@H]23)[C@H](OC(C)=O)[C@@H](OC(C)=O)[C@@H]1OC(C)=O	0.242	-0.425	-0.43	0.764 (inactive)	0.614	0.913	0.519	0.387	0.731	-0.1	1.08	-3.07	0.664	-0.0898	-0.268	-0.101	0.0902	-0.0563	0.479	0.393
CCOC(=O)[C@H](Cc1ccccc1)NC(=O)CCC1CC(OC(=O)NCc2cccc3ccccc23)CC2(CCCC(COC(=O)NCCOc3ccccc3)O2)O1 (stereo not given in full)	1.2	-0.351	-0.477	-1.82 (inactive)	0.441	0.974	0.575	0.579	0.504	0.011	1.35	-0.795	0.628	0.653	-0.378	-0.176	-0.493	-0.347	0.166	0.594
CC(=O)OC[C@H]1O[C@@H](ON=C(C)C)[C@H](OC(C)=O)[C@@H](OC(C)=O)[C@@H]1OC(C)=O	-0.745	-0.191	0.46	0.851 (inactive)	-0.527	-1.28	-0.246	-1.57	-1.38	-2.17	-2.02	-0.563	0.207	-0.862	-0.678	-0.0459	-0.13	-0.345	-0.958	-1.3
COC(=O)CC=C[C@@H](C)[C@@H](C=NOC[C@@H](C)[C@H](OCc1ccccc1)C(C)C)NS(=O)(=O)c1ccc(C)cc1	-0.196	-0.439	-0.75	-0.21 (inactive)	-0.714	-1.15	-0.0573	-0.888	0.0424	0.168	-0.482	-1.44	0.21	-1.51	-1.26	-0.148	-0.0977	-0.541	0.161	-1.25
COC(=O)[C@H](C)NC(=O)CCC1CC(OC(=O)NCCc2ccc(F)cc2)CC2(CCCC(COC(=O)NCc3ccccc3)O2)O1 (stereo not given in full)	0.768	-0.128	-0.37	-0.114 (inactive)	0.834	1.28	0.462	1.29	0.477	0.0384	1.32	-1.18	0.816	0.516	-0.796	-0.141	-0.221	-0.384	0.708	0.574
COC(=O)CC=C1c2ccccc2[C@H](OC)[C@H]1C	-0.0214	-0.314	-0.624	0.0124 (inactive)	0.0785	-0.234	0.33	0.0242	0.485	1.05	-0.887	-0.154	0.398	-0.452	-0.746	-0.0981	-0.138	-0.172	-0.035	-0.545
COC(=O)[C@@H]1CC[C@H](C)[C@@H](c2ccc(C)cc2)N1C(=O)c1ccc(C=NO[C@@H](C)c2cc(-c3c(C)cc(C)cc3C)no2)cc1	0.321	-0.12	-0.144	-1.04 (inactive)	0.418	0.738	0.51	0.242	0.675	0.598	1.04	-0.542	0.45	0.0785	-0.37	-0.0236	-0.141	0.0373	0.722	0.208
